# This excerpt belongs to a sample that is enriched for hits.
# Cycloheximide cs = affects cycloheximide protein synthesis inhibition readout, counter-screen | cell reporter, cycloheximide protein synthesis inhibition counterscreen | max response, % | 12% of 300,000 active; in the data active = max response mostly above about 13%, no sharp cut-off; inactive = mostly below about 14%; note: read at 38.3 µM for the half of the compounds with a filed dose; 0% is about no effect
# Lassa entry inh = inhibitors of Lassa virus binding or cell entry. Potency, µM (series often up to 37.9 µM), without a hit: at the highest dose activity change, negative = inhibition, most hits filed as inhibitors. AID 540256. 1.2% of 300,000 active. Lassa virus pseudotype entry inhibition, cell reporter; calls by dose curve; tested in HEK293 cells; note: potency is the fitted concentration of half-maximal effect; % is set by controls: 0 for no effect and ±100 for the full control effect; nearly all actives have a fitted effect of over 50% in size
# AMA1 RON2 block = disrupts binding of P. falciparum AMA1 to RON2; AlphaScreen AMA1-biotinylated RON2 peptide binding; Potency, µM (top dose mostly 58.2 µM), for the others: at the highest dose activity change, negative = inhibition, actives largely listed as inhibitors; 0.2% of 360,000 active; active = well fitted inhibition curve with a large enough effect; inconclusive = small, poorly fitted or top-dose-only effect; inactive = no such curve, though single readings can be large or run the other way;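 note: potency is the fitted concentration of half-maximal effect; 0% = vehicle wells and -100% = peptide control; nearly all actives have a fitted effect of over 45% in size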
#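 AMA1 (3D7) with his tag at 25 nM final met compounds first, then biotinylated RON2 peptide at 25 nM; detection used donor plus acceptor beads, 10 µg/mL apiece, read by AlphaScreen after 30 min at room temperature.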
# MARV entry inh = Marburg virus entry inhibition | Potency, µM (titrated, usually from 37.8 µM), for inactives: top-dose activity change, negative = inhibition, most hits filed as inhibitors | Marburg virus pseudotyped entry inhibition, cell reporter | 1.8% of 300,000 active; calls by dose curve; tested in HEK293 cells; note: potency is the fitted concentration of half-maximal effect; % is set by controls: 0 for no effect and ±100 for the full control effect
# Shiga toxin inh = Shiga toxin inhibition. inhibition, % at 38.7 µM. 9.2% of 290,000 active. Vero cells, Shiga toxin protein synthesis inhibition reporter. AID 2315; in the data active = inhibition mostly above about 28%, no sharp cut-off; inactive = mostly below about 43%; note: 0% is about no effect
# * hit, by the source's call; ? = inconclusive; . = no result shown; ! = not active in a repeat; [ ] = remark or other dose.
SMILES,Cycloheximide cs,Lassa entry inh,AMA1 RON2 block,MARV entry inh,Shiga toxin inh
Cc1csc(NC(=O)CCC(=O)c2cccs2)n1,19.3*,1.9%,-10.5%,-3.0%[46.1 µM],140.6
COc1cn(CC(=O)Nc2ccccc2)c(CN2CCCCC2)cc1=O,.,-8.1%[46.1 µM],.,.,.
Clc1ccc(Cl)c2sc(N3CCOCC3)nc12,.,?,-7.2%,-2.3%[46.1 µM],.
O=C(CSc1nc(-c2ccc(Cl)cc2)cs1)Nc1cccc([N+](=O)[O-])c1,38.1*,.,-19.1%,.,53.5*
Cn1ccnc1SCCNC(=O)CCc1nnc(CCCCc2ccccc2)o1,12.3,19.0%[46.1 µM],3.5%,-0.6%[46.1 µM],22.8*
CC(C)c1ccc(N(C(=O)c2csnn2)C(C(=O)NC(C)(C)C)c2ccncc2)cc1 (stereo not drawn),34.7*,-10.0%,-3.6%,3.1%,33.4
Cc1noc(NS(=O)(=O)c2ccc(NC(=O)c3ccc(F)cc3)cc2)c1C,.,10.5%,1.1%,10.6%,.
O=S(=O)(Nc1cccc(S(=O)(=O)N2CCOCC2)c1)c1cccs1,-3.4,1.6%,4.8%,23.7%,-2.5
O=C(CSCc1c(Cl)cccc1Cl)NCc1ccco1,-1.3,-4.5%,-7.9%,13.3%,2.0
O=C(COc1ccc(Br)cc1Br)NC(=S)N1CCCc2ccccc21,48.1*,?,-12.9%,18.5%,53.6
O=C(Nc1cccnc1)c1ccc(-c2ccccc2)cc1,32.8*,.,-2.1%,.,71.9*
COc1ccc(CCNC(=O)/C=C/c2ccc3ccccc3n2)cc1OC,13.6*,.,4.1%,?,45.0
Cc1ccc(NC(=O)Nc2cccs2)c(Cl)c1,56.8*,?,-6.8%,?,107.2*
O=C(N/N=C/c1ccccc1[N+](=O)[O-])c1ccc2c(c1)OCCO2,32.7*,1.41µM*,1.3%,2.51µM*,61.0*
Cc1ccc([N+](=O)[O-])cc1NC(=S)NC(=O)c1cccs1,1.4,13.5%,-5.5%,?,-11.7
CCCc1[nH]nc2c1[C@@H](c1cccc(OC)c1)C(C#N)=C(N)O2,.,.,.,4.4%,.
COc1ccc(CNC(=O)c2cn(Cc3ccc(S(=O)(=O)N(C)C)cc3)c(=O)s2)cc1,.,.,3.6%,.,.
O=[N+]([O-])c1ccc(COc2cccc3cccnc23)cc1,67.9*,?,2.8%,4.4%,142.7*
O=C(NCC(c1ccco1)S(=O)(=O)c1cccs1)c1ccc(F)c(F)c1 (stereo not drawn),.,-18.1%[46.1 µM],.,.,.
COc1ccccc1NC(=O)C/C(C)=N/NC(=O)COc1c(Br)cc(Br)cc1OC,-2.9,?,63.4%,21.1%[46.1 µM],-3.5
COc1cc(/C=N/N=C2/NC(=O)C(Cc3ccc(F)cc3)S2)ccc1O (stereo not drawn),33.6*,?,28.7%,?,84.5*
Cc1nn(C(C)C(=O)N2CCCC2)c(=O)c2nn(-c3ccccc3)c(C)c12 (stereo not drawn),-1.2,.,1.2%,.,-2.0
COc1ccc(OCC(=O)NC2CCCN(Cc3ccc(Cl)cc3)C2)cc1 (stereo not drawn),-3.1,.,0.0%,.,-4.1
CCOC(=O)CCN1C(=O)[C@H]2[C@H]3[C@H](O)[C@H](O)C/C(=N/OCc4ccccc4)[C@@H]3CC[C@@H]2C1=O,.,.,.,-7.2%[14.2 µM],.
CC(C)c1ccc(N(C(=O)c2csnn2)C(C(=O)NC2CCCC2)c2cccnc2)cc1 (stereo not drawn),-4.8,1.58µM*,-13.4%,-9.0%[46.1 µM],-5.4
SMILES,Cycloheximide cs,Lassa entry inh,AMA1 RON2 block,MARV entry inh,Shiga toxin inh
COc1cc(/C=N/N2CCN(c3ccccc3OC)CC2)ccc1OC(C)=O,18.5*,?,-25.6%,11.7%,.
CC(/C=N/NC(=O)CSc1nnc(SCc2ccccc2)s1)=C\c1ccco1,13.6*,-2.7%,5.6%[2.32 µM],1.4%,6.3
CCCCCC(=O)N1C[C@H](O)[C@@H](n2cc(-c3ccc(F)cc3)nn2)C[C@H]1c1ccccc1,.,3.0%[46.1 µM],.,.,.
COc1ccc(C(C)=O)c(Oc2ccc(S(=O)(=O)N3CCOCC3)cn2)c1,.,.,24.4%,.,.
Cc1ccc(SCC(=O)NCCCc2ccccc2)cc1,4.0,13.2%[46.1 µM],34.8%,19.2%[46.1 µM],-15.6
O=C(NC1CCCCCC1)c1ccc(CN2CCOCC2)cc1,40.6*,-4.8%,-0.8%,?,95.9*
CC(c1nccs1)N(C)C(=O)c1ccc(OC2CCN(CCc3ccccc3)CC2)cc1 (stereo not drawn),-2.4,7.5%,2.6%,-16.1%,-3.6
CCN(C(=O)Cn1nc(Cc2cccnc2)c2ccccc2c1=O)c1cc(C)ccc1C,.,-6.9%[46.1 µM],.,-27.4%[46.1 µM],.
O=C(c1cn(CC2CCCCC2)nn1)N1CCN(c2ccc(F)cc2)CC1,30.2*,.,-6.5%,.,48.8*
CCCCN1C(=O)C(=O)NC[C@@H]1CC1CCCCC1,.,.,2.4%,.,.
CC(C)c1ccc(NC(=O)CCc2ccccc2)cc1,55.8*,?,-4.1%,-21.6%,135.5*
CCNC(=O)N1C[C@H]2CON(C)[C@H]2C[C@H]1c1ccccc1Br,.,.,6.4%,.,.
COc1ccc(NS(=O)(=O)c2cccc(C(=O)NCc3ccccc3CN3CCCC3)c2)cc1,.,.,0.6%,.,.
CC(C)c1ccc(C2NC(=O)NC3=C2CCc2ccccc23)cc1 (stereo not drawn),17.5,-18.5%,12.5%,-55.6%,77.1
COc1ccccc1CC(=O)Nc1cc(C)ccn1,45.5*,.,-7.0%,.,102.9*
O=C(NC(c1ccc(Cl)cc1)c1ccsc1)C1CCN(Cc2cccc(Cl)c2)CC1 (stereo not drawn),.,.,-13.1%,.,.
Cc1ccc2nc(N(CCN(C)C)C(=O)c3ccc4ccccc4c3)sc2c1,24.0,3.7%[46.1 µM],9.3%,10.7%[46.1 µM],16.7
Cc1ccc2oc3nc(C)c(C(=O)O)cc3c(=O)c2c1,41.2*,?,-3.3%,18.1%,34.6
COc1cnc(SC)nc1Nc1ccc(C#N)cc1,-2.8,.,-10.0%,.,-17.8
NCCNS(=O)(=O)c1ccc(Cl)c2ccncc12,-1.7,.,.,.,-3.2
CCN(CC)CCN1C(=O)C(=O)/C(=C(/O)c2cnn(-c3ccccc3)c2C)C1c1ccc(C)o1 (stereo not drawn),47.4*,?,2.2%,-22.5%,87.4*
CCOC(=O)C1CCCN(C(=O)c2cc3cc4ccc(OC)cc4nc3o2)C1 (stereo not drawn),0.4,.,4.7%,.,33.9
Cc1ccccc1C(=O)c1cccn1CC(=O)NCc1ccccc1,26.2*,-2.3%[46.1 µM],-1.7%,?,30.3*
COc1cc(C(=O)NCCC(=O)NC(C)CCc2ccccc2)cc(OC)c1OC (stereo not drawn),-5.2,.,-3.1%,.,9.4
COc1cc(C2C(=O)c3ccccc3C2=O)ccc1O,59.1*,.,30.0%,.,.
Cc1cccc(NC(=O)c2sc3nc(-c4ccccc4)cn3c2C)n1,35.8*,?,-1.8%,?,66.1*
Cc1cccc(NC(=O)c2cc3c(s2)-c2c(C)cccc2OC3)n1,10.5*,.,9.3%,.,16.1

# Source: PubChem BioAssay (National Center for Advancing Translational Sciences (NCATS))
